We go through 36 compounds from PubChem BioAssay (NCI).

“And” between values parts separate entries of the source, which are not always exact repeats. Equal entries are not always repeated. Compounds without any hit were thinned out: in the full panel of roughly 83,000, 20% have a hit.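 A percent growth of 40 corresponds to 60% growth inhibition; 0 means no net growth; -100 means all cells died. Active threshold: below 10.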 A number with no mark means an inactive call. The source made the active and inactive calls.

One test has as its system NCI-H23 lung. The test can be described thus: NCI-60 one-dose screen, 48 h (100 = growth as untreated, 0 = no growth, -100 = all killed). To be noted: 10 µM unless noted.
`NC(=O)c1c(NC(=O)/C=C/c2cccs2)sc2c1CCC(=O)C2`: the growth is 17.4%.

Regarding `CC1=CC(C)(C)NC(=S)N1c1ccc(Cl)cc1`, the growth is 101% and 99%.

For `Cc1cc(N2CCCCC2)nc(NCc2cc(Nc3ccnc4cc(Cl)ccc34)ccc2F)n1`, the growth is 22.3%.

Take `CCCCCCCC/C=C\CCCCCCCCOc1ccccc1CC(=O)NCC[N+]1(C)CCOCC1`: the growth is 69.5%.

For `COc1nc2ccc(C)cc2cc1/C=[N+](\[O-])c1ccccc1`, the growth was 93.8%.

In the next test the test system is NCI-H226 lung. The description is as above. Conditions: 10 µM unless noted.
As for `O=C(O)C1C2CCC1C(O)C2` (stereo unspecified), the growth was 94.5%.

As for `CC1=C2[C@@H](CC1)[C@]1(C)O[C@@](C3CC3)(C[C@H]1OC(=O)CO)[C@H]2OC(=O)/C=C/c1ccccc1`, the growth was 86.7%.

Consider `CON1CCC[C@]2(C)[C@H]3CC[C@@H]4[C@H]5[C@@H](O)C(C)(C)CC[C@]5(CO)CC[C@@]4(C)[C@]3(C)CC[C@H]2C1(C)C`, for which the growth is 92.8%.

In the case of `O=C(Nc1ccccc1C(=O)N/N=C(\c1ccccc1)c1ccccn1)c1ccccc1`, the growth was 18.1%.

Regarding `CNC(=O)c1cc(Oc2ccc3nc(NC(=O)Nc4ccc(C(F)(F)F)cc4)sc3c2)ccn1`, the growth was 85.6%.

`COc1cc(CO)cc2cc3ccccc3nc12`: the growth was 79.4%.

Take `Cc1ccc(S(=O)(=O)OC[C@@]2(C)CC[C@]3(C)CC[C@]4(C)C(=CC[C@@H]5[C@@]6(C)CCCNC(C)(C)[C@@H]6CC[C@]54C)[C@@H]3C2)cc1`: the growth was 19.7%.

With `O=C1C(c2c[nH]c3ccccc23)=C(c2coc3cc(Br)ccc23)C(=O)N1O`, the growth was 87.1%.

As to `Cc1ccc(Cc2cnc(NC(=O)c3cc(C)oc3C)s2)cc1`, the growth was 90.4%.

With `CN(Cc1ccccc1)c1nc(Cl)c(C2CC(c3ccc4c(c3)OCO4)=NN2c2cc(Cl)cc(Cl)c2)s1` (stereo unspecified), the growth is 102%.

Regarding `COc1ccc(/C=C/C(=O)c2cc3c(N)c(C(=O)Nc4ccccc4Cl)sc3nc2C)cc1`, the growth is 27.4%.

As for `COc1ccc(/C=N/NC(=O)CN2CCN(c3cc4c(cc3F)c(=O)c(C(=O)O)cn4C3CC3)CC2)cc1O`, the growth was 112%.

With `COc1ccc(-c2csc(NC(=O)CN3CCN(CCO)CC3)n2)cc1NS(=O)(=O)c1cccc2c(N(C)C)cccc12`, the growth was 92.5%.

Turning to `COc1cccc(NC(=O)c2sc3nc(C)c(C(O)c4ccccc4)cc3c2N)c1` (stereo unspecified), the growth was 55%.

On to `COc1ccc(N2CCN(S(=O)(=O)c3oc(-c4ccccc4)nc3C#N)CC2)cc1`, for which the growth is 64.5%.

For the compound `O=S(=O)(O)c1ccc(N=Nc2ccc(N=Nc3cccc4ccccc34)c(S(=O)(=O)O)c2)cc1`, the growth is 90.1%.

For the compound `O=C1/C(=C/c2ccc(F)c(F)c2)CN(C(=O)C(Cl)Cl)C/C1=C\c1ccc(F)c(F)c1`, the growth was -17% (active).

As to `O=S(=O)(Nc1cc(Sc2cccc3cccnc23)c(O)c2ccccc12)c1ccc(F)cc1`, the growth is 44.3%.

On to `COc1cc(Cl)cc(-c2nn(C(=O)NS(=O)(=O)c3ccc(Cl)cc3)cc2-c2ccncc2)c1`, for which the growth was 70.7%.

Take `CCN1CCN(CC(=O)Nc2nc3ccc(NCc4ccc(C)cc4)cc3s2)CC1`: the growth was 72%.

Regarding `COc1cc(-c2nc(SCCC(C)C)nc(Nc3ccc(F)cc3)c2C#N)cc(OC)c1OC`, the growth was 90.4%.

Take `O=C(/C=C/c1ccc([N+](=O)[O-])cc1)c1ccccc1`: the growth was 85%.

`COc1cc(-c2nn(-c3cccc(NC(=O)CCN4CCN(C)CC4)c3)cc2-c2ccncc2)ccc1Cl`: the growth was 67.7%.

On to `N#CC(Cc1cccc2ccccc12)c1cc2ccccc2[nH]1` (stereo unspecified), for which the growth was 83.1%.

Consider `C#CCOCC1CN(C)C(=O)O1` (stereo unspecified), for which the growth is 103%.

In the case of `Cc1ccc(/C=C/c2c(C(=O)/C=C/c3ccccc3)c(C)nc3ccccc23)cc1`, the growth was 43.6%.

For the compound `Cc1ccc(-c2nc(C#N)c(S(=O)(=O)N(C)C)o2)cc1`, the growth was 103%.

For `O=C(Nc1ncc(Cc2cccc(C(F)(F)F)c2)s1)c1ccc(-n2cnnn2)cc1`, the growth was 69.3%.

In the case of `COc1c(F)cc(-n2c(C(=O)N3CC(F)C3)cc3cccnc32)cc1F`, the growth is 96.2%.

For `N=C1/C(=C2\NC3C=CC=CC3S2)C(c2ccc(Cl)cc2)C2C(=O)N(c3ccccc3)C(=S)N12` (stereo unspecified), the growth was 91.6%.

Consider `COc1ccc(Cl)cc1Nc1nc(C(F)(F)F)ccc1C(=O)N/N=C/c1ccc(N(C)C)cc1`, for which the growth was 105%.
